Only some compounds are listed: those with a hit (about 3.5% of all), similar ones and a draw of the others.
Sm TGR inh = S. mansoni TGR enzyme inhibition; Q962Y6; purified TGR, DTNB reduction, TNB absorbance 405 nm; Potency, µM (top dose mostly 114 µM), inactives show top-dose activity change, negative = inhibition, hits mostly inhibitors; 3% of 360,000 active; AID 485364; note: % is set by controls: 0 for no effect and ±100 for the full control effect; nearly all actives have a fitted effect of over 60% in size
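First, TGR (20 nM dispensed) and NADPH were mixed with compound. Second, a 15 min room-temperature incubation followed. Third, further NADPH and then DTNB were added to start the reaction. Finally, TNB absorbance was monitored kinetically.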
TbPYK inhibitor = T. brucei pyruvate kinase inhibition | Potency, µM (doses to about 76.8 µM), without a hit: at the top dose activity, negative = inhibition, usual class: inhibitors | 0.12% of 410,000 active | Q57TT1 | TbPYK enzyme, Kinase-Glo Plus ATP luminescence, 45 min; note: % is set by controls: 0 for no effect and ±100 for the full control effect; nearly all actives have a fitted effect of over 50% in size
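Luminescent Kinase-Glo Plus end-point after 45 min room-temperature reaction of T. brucei pyruvate kinase started with 130 uM ADP (final). Buffer TEA 50 mM pH 7.2 with KCl, MgCl2, BSA, Tween-20; titration-based qHTS with fitted concentration-effect curves.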
Giardia FBPA inh = inhibitors of Giardia lamblia fructose-1,6-bisphosphate aldolase; A8B2U2; purified Giardia FBPA; Potency, µM (series often up to 59.6 µM), for the others: top-dose activity, negative = inhibition, hits mostly inhibitors; 0.71% of 290,000 active; AID 2451; note: % is set by controls: 0 for no effect and ±100 for the full control effect; nearly all actives have a fitted effect of over 55% in size
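Giardia FBPA (40 nM reagent) was preincubated 10 min at RT with compound (up to 57.5 uM final), then substrate plus GAPDH/TPI/NAD/arsenate coupling system with diaphorase/resazurin was added; resorufin fluorescence (525/598 nm) was read after 20 min.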
LmPK inhibitor = blocks Leishmania mexicana pyruvate kinase activity. purified LmPK, Kinase-Glo ATP luminescence, 1 h. Potency, µM (series often up to 57.5 µM), inactives show at the highest dose activity change, negative = inhibition, actives largely listed as inhibitors. 0.37% of 290,000 active; note: % is set by controls: 0 for no effect and ±100 for the full control effect
Target sequence (Q27686 whole entry, looked up): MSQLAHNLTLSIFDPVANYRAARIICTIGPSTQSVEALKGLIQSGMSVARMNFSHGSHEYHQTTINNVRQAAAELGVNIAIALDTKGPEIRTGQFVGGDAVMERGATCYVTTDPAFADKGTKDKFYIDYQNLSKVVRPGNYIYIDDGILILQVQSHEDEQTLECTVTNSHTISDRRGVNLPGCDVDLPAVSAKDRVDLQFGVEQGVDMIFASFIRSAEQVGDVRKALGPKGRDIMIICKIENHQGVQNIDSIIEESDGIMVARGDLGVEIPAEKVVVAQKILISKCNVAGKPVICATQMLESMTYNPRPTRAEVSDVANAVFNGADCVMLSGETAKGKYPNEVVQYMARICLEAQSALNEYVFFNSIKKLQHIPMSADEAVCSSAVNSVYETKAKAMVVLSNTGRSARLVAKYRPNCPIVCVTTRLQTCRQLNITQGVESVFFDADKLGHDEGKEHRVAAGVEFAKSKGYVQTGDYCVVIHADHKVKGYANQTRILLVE
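Pyruvate kinase activity monitored as ATP production (luciferase luminescence). Conditions: 0.1 nM enzyme, 0.5 mM PEP, 0.1 mM ADP, 1 h, RT; normalized against uninhibited and no-enzyme wells.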
RE007 growth inh = less growth of the S. pombe RE007 Vpr strain; Potency, µM (series often up to 92.2 µM), without a hit: at the highest dose activity change, negative = less growth, usual class: inhibitors; 0.21% of 360,000 active; S. pombe RE007 Vpr strain, BacTiter-Glo ATP luminescence, 24 h; active = well fitted falling curve with a large enough effect; inconclusive = small, poorly fitted or top-dose-only effect; inactive = no such curve, though single readings can be large or run the other way; note: % is set by controls: 0 for no effect and ±100 for the full control effect; nearly all actives have a fitted effect of over 50% in size
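Fission yeast strain RE007, carrying one chromosomally integrated HIV-1 vpr copy, was seeded at OD 0.01 in PMG+AL medium with 23 nL pinned compound. After 24 h at 30 °C and 99% humidity, viability was read by BacTiter-Glo luminescence.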
NS1 inh = blocks influenza NS1 protein function. Potency, µM (top dose mostly 46.1 µM), for inactives: at the top dose activity, positive = more growth. 0.4% of 270,000 active. AID 2326; calls by dose curve; note: actives are rising curves; nearly all actives have a fitted effect of over 50% in size
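Compounds were scored for reversing the slow growth caused by influenza A NS1 in S. cerevisiae, measured by optical density at 600 nm. Assay medium contained 2% galactose at pH 6.0; NS1-free yeast of the same strain were the positive control.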
The depositor's hits bear a star; [ ] = another dose, or the depositor's remark. Unless noted, calls come from the whole dose curve; as a rule, active = well fitted curve in the direction sought with a large enough effect; inconclusive = small, poorly fitted or top-dose-only effect, or another doubt; inactive = no such curve, though single readings can be large; an effect the other way counts as inactive or inconclusive. Potency is the fitted concentration of half-maximal effect.

For Cc1ccc2cc(C3CC(c4ccco4)=NN3S(=O)(=O)c3ccccc3)c(Cl)nc2c1 (stereo not drawn) the results were Sm TGR inh -23%, TbPYK inhibitor 1%, Giardia FBPA inh -7%, LmPK inhibitor 1%, RE007 growth inh 35% and NS1 inh inconclusive.
For O=C1CCCc2cc(S(=O)(=O)NCC3CCC(C(=O)Nc4ccc(Cl)cc4)CC3)ccc2N1 (stereo not drawn) the results were Sm TGR inh 8% and TbPYK inhibitor 1%.
Screening O=C(NCc1ccccc1)C(c1ccc(O)cc1)N(C(=O)c1cnccn1)c1ccccc1 (stereo not drawn) returned Sm TGR inh 6%, TbPYK inhibitor 4%, Giardia FBPA inh 9%, LmPK inhibitor -4%, RE007 growth inh 19% and NS1 inh 11%.
For CC(=O)c1cccc(OCc2cc(C(=O)N3CC4C[C@@H]5CC3C[C@H](C4)C5)no2)c1 the results were Sm TGR inh 32µM*, TbPYK inhibitor 0%, LmPK inhibitor 4%, RE007 growth inh -5% and NS1 inh -16%.
COc1ccc(OC)c(NCc2cccn2-c2nnc(N3CCCCC3)s2)c1 was read as Sm TGR inh -15% and TbPYK inhibitor -18%.
`O=C1C=CC(=O)N1N(c1ccccc1)c1ccccc1` gave Sm TGR inh 2.5µM*, TbPYK inhibitor inconclusive, Giardia FBPA inh -4%, LmPK inhibitor inconclusive and NS1 inh -50%.
CCN1C(C(=O)c2ccccc2)=C(OC(=O)COc2ccc(C)cc2)c2ccccc2S1(=O)=O was read as Sm TGR inh 10µM* and TbPYK inhibitor 7%.
`COc1ccc(C2=CC(c3ccc(Cl)cc3)n3cnnc3N2)cc1OC` (stereo not drawn) gave Sm TGR inh 25µM*, TbPYK inhibitor 3%, Giardia FBPA inh -8%, LmPK inhibitor 5%, RE007 growth inh -4% and NS1 inh -64%.
N/C(=N\OC(=O)c1ccc(Br)o1)c1ccccn1 was read as Sm TGR inh 1%, TbPYK inhibitor -21%, Giardia FBPA inh -2%, LmPK inhibitor 13µM*, RE007 growth inh inconclusive and NS1 inh -34%.
For COC(=O)c1ccc(CCc2cc(O)ccc2O)cc1 the results were TbPYK inhibitor inconclusive, RE007 growth inh 11µM* and NS1 inh 11%.
Screening Cc1ccc(C)c(C(C)NC(=O)c2ccc(Br)o2)c1 (stereo not drawn) returned Sm TGR inh 35µM*, TbPYK inhibitor -24%, Giardia FBPA inh -4%, LmPK inhibitor 3%, RE007 growth inh 20% and NS1 inh 5%.
CCC(=O)Nc1ccc(C(=O)Cn2ncc(Cl)c(Cl)c2=O)cc1 was read as Sm TGR inh 2.8µM*, TbPYK inhibitor 2%, Giardia FBPA inh 0%, LmPK inhibitor 1%, RE007 growth inh 4% and NS1 inh 3%.
For CS(=O)(=O)N(CC(=O)Nc1ccc2c(c1)OCO2)c1ccccc1 the results were Sm TGR inh 0%, TbPYK inhibitor 6%, Giardia FBPA inh -6%, LmPK inhibitor -3%, RE007 growth inh -11% and NS1 inh 2%.
For Cc1oc(/C=N/NC(=O)CN(c2ccccc2Br)S(C)(=O)=O)cc1Br the results were Sm TGR inh 45µM*, TbPYK inhibitor -3%, LmPK inhibitor 5%, RE007 growth inh -8% and NS1 inh -1%.
Screening Oc1ccccc1OCc1nc2ccccc2s1 returned Sm TGR inh 9%, TbPYK inhibitor -25%, Giardia FBPA inh -10%, LmPK inhibitor -20%, RE007 growth inh 7% and NS1 inh -6%.
Screening COc1ccc(NC(=S)Nc2ccc(OC)cc2OC)c(OC)c1 returned Sm TGR inh -3%, TbPYK inhibitor -11%, Giardia FBPA inh -9%, LmPK inhibitor 2%, RE007 growth inh -1% and NS1 inh 16%.
Screening C/C(CC(=O)Nc1cc(Cl)ccc1Cl)=N\NC(N)=S returned Sm TGR inh 4%, TbPYK inhibitor -12%, Giardia FBPA inh inconclusive, LmPK inhibitor -7%, RE007 growth inh -10% and NS1 inh 11%.
